# Compounds with a hit are over-represented: about 3.7% of the library has one in this group of screens.
# FEN1 inhibitor – blocks human flap endonuclease 1 | P39748 | Recombinant FEN1 flap cleavage, fluorescence, 15 min | Potency, µM (highest dose often 114 µM), for inactives: at the top dose activity change, negative = inhibition, usual class: inhibitors | hit rate 0.35% among 390,000 | AID 588795; also: potency is read from the fitted curve at half-maximal effect; % is scaled to controls: 0 for no effect and ±100 for the full control effect; nearly all actives have a fitted effect of over 65% in size
#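 Read-out was taken twice, immediately and after 15 min, following addition of 50 nM substrate to 10 nM FEN1 that had sat with test compound for 15 min at room temperature. Curves came from a four-parameter Hill model.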
# TCR activator – activates T cell receptor signaling; primary human leukocytes, anti-CD3, IL-2 HTRF, 48 h; 330,000 tested, under 10 active; Potency, µM (doses to about 9.22 µM), for the others: at the highest dose activation of IL-2 secretion, hits mostly activators; also: % of control where 0% means no effect
#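 Activity was scored as IL-2 release from primary human leukocytes given only a TCR signal (a-CD3 beads) plus compound for 48 hr. Detection used a two-antibody HTRF format read at 665nm.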
# WRN inhibitor – blocks human WRN helicase. AID 651768. Q14191. WRN helicase unwinding, fluorescent forked duplex, kinetic. Potency, µM (doses to about 114 µM), inactives show at the top dose activity change, negative = inhibition, most hits filed as inhibitors. hit rate 0.46% among 360,000; also: potency is read from the fitted curve at half-maximal effect; % is scaled to controls: 0 for no effect and ±100 for the full control effect; nearly all actives have a fitted effect of over 55% in size
#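 WRN at 20 nM final was preincubated with compound for 15 min at room temperature; reaction started with 100 nM forked duplex oligonucleotide carrying fluorophore and quencher plus 2 mM ATP (final). Unwinding followed kinetically by red fluorescence (ex 525/em 598 nm).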
# PI5P4Ka inh – PI5P4K alpha (human) kinase inhibition. P48426. PI5P4Kalpha enzyme, ADP-Glo luminescence, 60 min; hits give low values. max response, %. hit rate 1.2% among 330,000; active = max response of -50% or lower; inconclusive = between -30% and -50%; inactive = -30% or higher; also: value at the top dose of about 77 µM; % is scaled to controls: 0 for no effect and ±100 for the full control effect
#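 Compounds were pin-transferred onto PI5P4Kalpha and substrate in HEPES pH 7.4 buffer with EGTA, CHAPS and 5% DMSO. ATP (5 microM final) started the reaction, which ran 60 minutes at room temperature before ADP-Glo detection.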
# PLK1 PBD block – PLK1 (human) polo-box domain binding inhibition. P53350. Potency, µM, without a hit: max response, negative = inhibition, most hits filed as inhibitors. hit rate 2.8% among 360,000. Plk1 PBD binding of FITC phosphopeptide, fluorescence polarization. AID 720504; also: potency is read from the fitted curve at half-maximal effect; series mostly up to about 57 µM; % is scaled to controls: 0 for no effect and ±100 for the full control effect; nearly all actives have a fitted effect of over 65% in size
# Target sequence (P53350 whole entry, looked up, the tested form may be a part): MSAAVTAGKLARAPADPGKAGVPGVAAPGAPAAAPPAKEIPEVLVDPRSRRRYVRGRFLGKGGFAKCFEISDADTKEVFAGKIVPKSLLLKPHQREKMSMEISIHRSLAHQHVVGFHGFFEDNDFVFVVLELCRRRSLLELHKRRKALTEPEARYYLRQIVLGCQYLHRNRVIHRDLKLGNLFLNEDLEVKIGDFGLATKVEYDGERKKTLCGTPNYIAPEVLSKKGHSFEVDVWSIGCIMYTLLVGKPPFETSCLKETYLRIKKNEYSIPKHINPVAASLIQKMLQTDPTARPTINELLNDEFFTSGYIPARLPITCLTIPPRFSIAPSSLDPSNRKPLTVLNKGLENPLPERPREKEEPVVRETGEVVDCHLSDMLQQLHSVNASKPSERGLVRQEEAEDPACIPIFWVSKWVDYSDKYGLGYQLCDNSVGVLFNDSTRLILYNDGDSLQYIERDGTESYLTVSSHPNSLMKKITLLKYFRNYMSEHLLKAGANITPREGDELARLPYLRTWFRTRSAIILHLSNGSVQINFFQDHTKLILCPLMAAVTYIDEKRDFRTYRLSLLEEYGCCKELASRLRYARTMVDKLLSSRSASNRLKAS
# VDR inhibitor – vitamin D3 receptor (human) inhibition. P11473. VDR-SRC2-3 peptide fluorescence polarization, 2 h. Potency, µM, for the others: max response, negative = inhibition, hits mostly inhibitors. hit rate 0.93% among 400,000. AID 504847; also: potency is read from the fitted curve at half-maximal effect; % is scaled to controls: 0 for no effect and ±100 for the full control effect
#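 The screen uses fluorescence polarization to detect compounds that interfere with recruitment of the SRC2-3 coactivator peptide to VDR; plates are read after 2 h at room temperature.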
# VDR confirm – inhibits human vitamin D receptor, primary hit validation; Potency, µM, actives largely listed as inhibitors; shares compounds with VDR inhibitor; VDR-coactivator inhibition assay, qHTS confirmation; hit rate 89% among 840; also: potency is read from the fitted curve at half-maximal effect
# VDR FP fluor – VDR (human) coactivator binding inhibition, fluorescein polarization; shares compounds with VDR inhibitor; VDR-coactivator binding, fluorescein fluorescence polarization; Potency, µM (top dose mostly 57.1 µM), for the others: top-dose activity change, negative = inhibition, usual class: inhibitors; hit rate 48% among 840; also: potency is read from the fitted curve at half-maximal effect
# VDR bla – inhibits human VDR in beta-lactamase reporter cells | shares compounds with VDR inhibitor | VDR beta-lactamase reporter cells, FRET ratio; cells co-treated with VDR agonist LG190178 | Potency, µM (doses to about 46.1 µM), inactives show at the highest dose activity change, negative = inhibition, most hits filed as inhibitors | hit rate 23% among 840 | AID 602202; also: potency is read from the fitted curve at half-maximal effect; % is scaled to controls: 0 for no effect and ±100 for the full control effect
# VDR viability – counter-screen for vitamin D receptor inhibitors: cytotoxicity; cytotoxicity counter-screen, cell viability, qHTS; AID 602204; shares compounds with VDR inhibitor; Potency, µM (top dose mostly 48.3 µM), for inactives: top-dose activity change, negative = cytotoxicity, actives largely listed as cytotoxic; hit rate 18% among 840;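 also: potency is read from the fitted curve at half-maximal effect; plate controls were DMSO for no effect and high-concentration cycloheximide for full effect; nearly all actives have a fitted effect of over 75% in size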
# Starred values were filed as active, the others as inactive; ? = inconclusive; . = no result given; ! = a repeat was not active; [ ] = remark or other dose. Unless noted, calls follow the shape of the dose curve; as a rule, active = well fitted curve in the direction sought with a large enough effect; inconclusive = small, poorly fitted or top-dose-only effect, or another doubt; inactive = no such curve, though single readings can be large; an effect the other way counts as inactive or inconclusive.
SMILES,FEN1 inhibitor,TCR activator,WRN inhibitor,PI5P4Ka inh,PLK1 PBD block,VDR inhibitor,others
Cc1nc2cnccc2n1C,2%,-2%,-3%,-1,-6%,2%,
O=C(/C=C/c1ccc(Br)cc1)c1ccco1,-1%,-1%,?,-10,-18%,45µM*,VDR confirm=24*;VDR FP fluor=?;VDR bla=13%;VDR viability=13%
COc1cccc(C(=O)Nc2c(C(=O)NC(C)(C)C)oc3ccccc23)c1,1%,.,.,.,.,4%,
O=C(C[n+]1cccc2cccc(O)c21)c1ccc(F)cc1,0%,.,.,.,.,.,
O=[N+]([O-])c1c(NCCCO)cc(Sc2ccc(Cl)cc2)c2nonc12,?,-5%[46.1 µM],-10%,-5,2.4µM*,?,VDR confirm=6.3*;VDR FP fluor=7.1µM*;VDR bla=23µM*;VDR viability=?
Nc1cccc2cccnc12,2%,.,.,.,.,.,
CCn1c(C)cc(/C=C2\NC(=O)N(CC(=O)Nc3ccc(F)cc3)C2=O)c1C,-2%,-16%,-3%,6,0%,10%,
CN(C)c1ccc(C2CCc3ccccc3N2C(=O)c2ccccc2)cc1 (stereo unspecified),0%,.,.,.,.,.,
CC(C)=CCSc1nnc([C@@H](NC(=O)OC(C)(C)C)C(C)C)o1,3%,7%,-17%,.,-15%,-16%,
Cc1ccc(-c2nc(S(=O)(=O)c3ccc(C)cc3)c(N3CCCCC3)o2)cc1,-23%,.,.,.,.,-1%,
CC(C)C[C@@H](CNCC(=O)[C@H](Cc1c[nH]c2ccccc12)NC(=O)c1[nH]cnc1C(=O)N[C@H](CN)CC(C)C)NC(=O)c1nc[nH]c1C(=O)N[C@@H](CC(=O)O)C(=O)O,1%,-3%,-11%,?,-8%,-16%,
CCOC(=O)c1c(-c2ccccc2)csc1NC(=O)c1nc(S(=O)(=O)CC)ncc1Cl,1%,.,.,.,.,18µM*,VDR confirm=3.2*;VDR FP fluor=?;VDR bla=4.6µM*;VDR viability=21µM*
Nc1cc(S(=O)(=O)Nc2ccccc2Cl)ccc1N1CCCCC1,-23%,2%,7%,-26,2.4µM*,?,VDR confirm=7.1*;VDR FP fluor=7.1µM*;VDR bla=-26%;VDR viability=-27%
CNc1ccc(/C=C2\C=Cc3ccccc32)cc1OC,-6%,.,.,.,.,.,
COc1ccc(-c2nc(SCC(=O)NC(C)CCc3ccccc3)n[nH]2)cc1 (stereo unspecified),0%,.,.,.,.,-1%,
C=CCn1cccc(C(=O)Nc2ccc(Cl)cc2)c1=O,9%,2%,-4%,8,-1%,21%,
Cc1ccccc1CCNC(=O)c1ccc(Cn2c(=O)c3cccn3c3cccnc32)cc1,1%,.,.,.,.,23%,
CSc1nnc(NC(=O)c2nc(S(=O)(=O)Cc3ccccc3)ncc2Cl)s1,-2%,-10%,-12%,-15,30µM*,?,VDR confirm=10*;VDR FP fluor=8.9µM*;VDR bla=5.2µM*;VDR viability=27µM*
CCOC(=O)c1cnc2cc(C(F)(F)F)ccc2c1N1CCN(c2cccc(Cl)c2)CC1,4%,.,.,.,.,1%,
CN(c1ccccc1)S(=O)(=O)c1ccc(NC(=O)c2nc(S(C)(=O)=O)ncc2Cl)cc1,-2%,7%,-8%,3,17µM*,20µM*,VDR confirm=3.8*;VDR FP fluor=3.5µM*;VDR bla=3.7µM*;VDR viability=8.2µM*
NCC(=O)N[C@@H](CCCN=C(N)N)C(=O)NCC(=O)N[C@@H](CCC(=O)O)C(=O)N[C@@H](CO)C(=O)O,.,.,.,.,.,0%,
O=C(Nc1ccc(N2CCOCC2)c(S(=O)(=O)Nc2ccc(Cl)cc2)c1)c1cnccn1,3%,10%,6%,-25,5.3µM*,79µM*,VDR confirm=17*;VDR FP fluor=?;VDR bla=18%;VDR viability=-12%
COc1cccc(-c2nn(C)c3sc(C(=O)N4CCN(c5cccc(C)c5)C(C)C4)cc23)c1 (stereo unspecified),6%,.,.,.,.,-14%,
COc1ccc(-c2cc(N)n(S(=O)(=O)c3c(F)c(F)c(F)c(F)c3F)n2)cc1OC,-3%,.,?,.,1.2µM*,?,VDR confirm=5*;VDR FP fluor=7.1µM*;VDR bla=5.8µM*;VDR viability=21µM*
CCOC(=O)c1c(NC(C)=O)sc2c(OCC(O)CN(CC)CC)c(Br)ccc12 (stereo unspecified),22µM*,-6%,15%[11.6 µM],0,-17%,12%,
SMILES,FEN1 inhibitor,TCR activator,WRN inhibitor,PI5P4Ka inh,PLK1 PBD block,VDR inhibitor,others
COc1ccc(C)cc1N1C(=N)/C(=C2/Nc3ccccc3S2)C(c2ccccc2)C1=O (stereo unspecified),-10%,-4%[46.1 µM],-6%,5,?,?,VDR confirm=10*;VDR FP fluor=8.9µM*;VDR bla=-20%;VDR viability=-6%
Cc1ccc(C)c(CSc2nnc3[nH]c(=O)cc(-c4ccccc4)n23)c1,-10%,.,.,.,.,3%,
O=C(Nc1nnc(COc2ccc(Cl)cc2)s1)c1ccco1,-1%,.,-33%,?,2.7µM*,28µM*,VDR confirm=4.2*;VDR FP fluor=?;VDR bla=-17%;VDR viability=-6%
CCCc1nnc(NC(=O)c2nc(S(=O)(=O)Cc3ccc(C)cc3)ncc2Cl)s1,4%,-1%,34%,-4,-21%,28µM*,VDR confirm=?;VDR FP fluor=7.9µM*;VDR bla=18µM*;VDR viability=21µM*
COc1cc(/C=C2/N=C(C3CCCCC3)OC2=O)cc(OC)c1OC,17%,-2%,5%,-2,-20%,40µM*,VDR confirm=17*;VDR FP fluor=14µM*;VDR bla=24%;VDR viability=15%
Cc1cc(C)c2c(n1)NCCC2,10%,.,.,.,.,.,
COc1ccc(/C=C/C(=O)c2ccc([N+](=O)[O-])o2)cc1OC,?,2%,-22%,-2,?,18µM*,VDR confirm=3.5*;VDR FP fluor=3.5µM*;VDR bla=3.3µM*;VDR viability=17µM*
O=C(O)CCSc1ncnc2sc(-c3ccccc3)cc12,-12%,-7%,-5%,-23,17µM*,-12%,
O=c1c2cccnc2n(-c2ccccc2)n1Cc1ccc(Cl)cc1,-2%,1%,-3%,5,27µM*,-5%,
Cc1ccc(-c2nnc(SCC(=O)Nc3ccccc3F)o2)cc1,5%,0%,5%,-1,0%,1%,
CC(C)(C)NC(=O)Cn1c(SCC(=O)NC2CC2)nc2ccccc21,7%,-3%,-5%,0,-2%,-14%,
COc1ccc(CCn2c(C)ccc2C)cc1OC,.,-2%[46.1 µM],.,.,.,.,
COc1ccc(N2C(=O)C(CC(=O)Nc3ccc(F)cc3)N(Cc3ccc4c(c3)OCO4)C2=O)cc1 (stereo unspecified),-3%,.,.,.,.,2%,
